Experimental findings from the antibiotic and cytotoxicity screens of Wong et al. (2023) are described below.

Structures are written as SMILES. About 3,300 (8.5%) of roughly 39,000 compounds were called active. This is one part of a sample in which actives are shown more often than they occur.

The experiment deals with HepG2. The experiment is described as follows: cytotoxicity call (relative viability < 0.9). The settings on record: 10 µM.
In the case of `COC1=CC(=O)c2ccccc2C1=O`, the cytotoxicity call is “inactive”.
In the case of `C[C@@H]1CCCCO[C@@H](CN(C)CC2CCCCC2)[C@@H](C)CN([C@H](C)CO)C(=O)c2cc(NC(=O)Nc3cccc4ccccc34)ccc2O1`, the cytotoxicity call is “active”.
Turning to `C[C@@H]1CN([C@H](C)CO)C(=O)Cc2cc(NC(=O)Nc3ccc4c(c3)OCO4)ccc2O[C@H]1CN(C)Cc1ccc(Oc2ccccc2)cc1`, the cytotoxicity call is “inactive”.
In the case of `COc1ccc(S(=O)(=O)N(C)C[C@@H]2Oc3c(NC(=O)c4ccncc4)cccc3C(=O)N([C@@H](C)CO)C[C@H]2C)cc1` it was “inactive”.
`C[C@H]1CCCCO[C@H](CN(C)S(=O)(=O)c2ccccc2)[C@@H](C)CN([C@@H](C)CO)C(=O)c2cc(NC(=O)Nc3cccc4ccccc34)ccc2O1`: the cytotoxicity call is “inactive”.
The result for `N#C[C@@H]1[C@@H](c2ccc(C#Cc3ccccn3)cc2)[C@H](CO)N1C(=O)CN1CCOCC1` reads “inactive”; that for `COc1ccc(S(=O)(=O)Nc2ccc3c(c2)C(=O)N([C@@H](C)CO)C[C@H](C)[C@@H](CN(C)C(=O)Nc2ccc(C(F)(F)F)cc2)OCCCC[C@H](C)O3)cc1`, “active”; that for `NC(=O)[C@H]1[C@@H]2C(=O)O[C@@H](c3ccccc3)[C@@H](c3ccccc3)N2[C@@H](c2ccccc2OCCO)[C@]12C(=O)Nc1ccc(C#CC3=CCCCC3)cc12`, “active”.
In the case of `C[C@H]1CCCCO[C@@H](CN(C)C(=O)Nc2ccc(C(F)(F)F)cc2)[C@@H](C)CN([C@@H](C)CO)C(=O)c2cc(NS(=O)(=O)c3cccs3)ccc2O1`, the cytotoxicity call is “inactive”.
With `CS(=O)(=O)N1C[C@H]2CN(C(=O)c3cnccn3)C[C@@H]2C1`, the cytotoxicity call is “inactive”.
`Cc1ccc(S(=O)(=O)Nc2ccc3c(c2)C(=O)N([C@H](C)CO)C[C@@H](C)[C@H](CN(C)C(=O)Nc2ccc4c(c2)OCO4)OCCCC[C@@H](C)O3)cc1`: the cytotoxicity call is “inactive”.
In the case of `C[C@H](CO)N1C[C@H](C)[C@@H](CN(C)Cc2ccc(Cl)c(Cl)c2)Oc2ccc(NC(=O)NC3CCCCC3)cc2CC1=O` it was “inactive”.
For `C[C@@H]1CCCCO[C@H](CN(C)C)[C@H](C)CN([C@@H](C)CO)C(=O)c2cc(NC(=O)Nc3ccc(C(F)(F)F)cc3)ccc2O1`, the cytotoxicity call is “active”.
As for `COc1cccc(-c2ccc3c(c2)O[C@@H](CN(C)C(=O)C2CCC2)[C@@H](C)CN([C@H](C)CO)S3(=O)=O)c1`, the cytotoxicity call was “inactive”.
On to `COc1ccc(NC(=O)Nc2cccc3c2O[C@@H](CN(C)CC2CCCCC2)[C@@H](C)CN([C@@H](C)CO)C3=O)cc1`, for which the cytotoxicity call is “inactive”.
As for `CN(C)CC(=O)N1CC(=O)N2[C@H](CO)[C@@H](c3ccc(C#Cc4cccnc4)cc3)[C@H]2C1`, the cytotoxicity call was “inactive”.
The result for `Cc1ccc(S(=O)(=O)Nc2ccc3c(c2)C(=O)N([C@@H](C)CO)C[C@@H](C)[C@H](CN(C)Cc2ccc(Cl)c(Cl)c2)O3)cc1` reads “inactive”; that for `C[C@@H]1CN([C@H](C)CO)C(=O)c2cccc(NC(=O)Nc3ccc(C(F)(F)F)cc3)c2O[C@@H]1CN(C)C(=O)Nc1ccccc1`, “active”.
In the case of `Cc1ccc(S(=O)(=O)Nc2ccc3c(c2)CC(=O)N([C@@H](C)CO)C[C@@H](C)[C@@H](CN(C)Cc2ccc(C(F)(F)F)cc2)O3)cc1` it was “active”; in that of `C[C@@H]1CCCCO[C@@H](CN(C)Cc2ccc(Cl)c(Cl)c2)[C@H](C)CN([C@H](C)CO)C(=O)c2cc(NS(=O)(=O)c3ccccc3)ccc2O1`, “active”; in that of `C[C@@H]1CN([C@@H](C)CO)C(=O)c2cccc(NC(=O)Nc3cccc4ccccc34)c2O[C@H]1CN(C)S(=O)(=O)c1ccc(F)cc1`, “inactive”.
With `C[C@H]1CN([C@@H](C)CO)C(=O)c2cccc(NC(=O)NC3CCCCC3)c2O[C@H]1CN(C)C(=O)Nc1cccc2ccccc12`, the cytotoxicity call was “inactive”.
The result for `Cc1noc(C)c1NC(=O)N(C)C[C@H]1OCCCC[C@H](C)Oc2ccc(NC(=O)CCC(F)(F)F)cc2C(=O)N([C@@H](C)CO)C[C@H]1C` reads “inactive”; that for `COc1ccc(NC(=O)Nc2ccc3c(c2)C(=O)N([C@@H](C)CO)C[C@H](C)[C@H](CN(C)C(=O)C2CCCCC2)OCCCC[C@@H](C)O3)cc1`, “inactive”.
The result for `CCOC(=O)c1c(CN2CCN(Cc3ccccc3)CC2)n(-c2ccccc2)c2cc(Br)c(OC)cc12` reads “inactive”; that for `C[C@H](CO)N1C[C@H](C)[C@@H](CN(C)Cc2ccc(-c3ccccc3)cc2)Oc2ccc(NC(=O)Nc3ccc4c(c3)OCO4)cc2CC1=O`, “inactive”; that for `C[C@@H]1CN([C@@H](C)CO)C(=O)c2cccc(NC(=O)c3nc4ccccc4s3)c2O[C@H]1CN(C)Cc1ccc(-c2ccccc2)cc1`, “inactive”.
The result for `COc1ccc(S(=O)(=O)N(C)C[C@H]2OCCCC[C@@H](C)Oc3ccc(NC(=O)CCCCCC(=O)Nc4ccccc4N)cc3C(=O)N([C@H](C)CO)C[C@H]2C)cc1` reads “inactive”; that for `O=C([C@H]1CCCCN1)N1CCCC1`, “inactive”; that for `CCCN(C)C[C@H]1OCCCC[C@@H](C)Oc2ccc(NC(=O)Nc3ccc(F)cc3)cc2C(=O)N([C@H](C)CO)C[C@@H]1C`, “inactive”.
For `CCCCC(=O)C1CCCC=C1C(=O)O` (stereo not given), the cytotoxicity call was “inactive”.
With `Cc1ccc(S(=O)(=O)N(C)C[C@H]2OCCCC[C@@H](C)Oc3ccc(NS(=O)(=O)c4ccc(F)cc4)cc3C(=O)N([C@H](C)CO)C[C@H]2C)cc1`, the cytotoxicity call was “inactive”.
The result for `Cc1ccc(S(=O)(=O)Nc2ccc3c(c2)C(=O)N([C@@H](C)CO)C[C@H](C)[C@@H](CN(C)S(=O)(=O)c2ccc(F)cc2)OCCCC[C@H](C)O3)cc1` reads “inactive”.
In the case of `O=C(C[C@@H]1CC[C@H]2[C@@H](COC[C@H](O)CN2S(=O)(=O)c2cccc(F)c2)O1)NCc1ccc(Cl)c(Cl)c1`, the cytotoxicity call was “inactive”.
In the case of `CCCCCCCCCCCCC[N+](C)(C)Cc1ccccc1.O.[Cl-]` it was “active”; in that of `COc1cc(CO)cc(I)c1O[C@H]1C=C(C(=O)NCCO)C[C@@H](NCc2ccc(F)cc2)[C@@H]1O`, “inactive”; in that of `C[C@@H]1CCCCO[C@H](CN(C)CC2CCCCC2)[C@H](C)CN([C@H](C)CO)C(=O)c2cc(NC(=O)Nc3cccc4ccccc34)ccc2O1`, “active”.
For the compound `COc1ccc(S(=O)(=O)N(C)C[C@H]2OCCCC[C@H](C)Oc3ccc(NC(=O)C4CCCCC4)cc3C(=O)N([C@@H](C)CO)C[C@H]2C)cc1`, the cytotoxicity call was “inactive”.
With `Cc1[nH]c(=O)[nH]c(=O)c1S(=O)(=O)N1CCC(C(=O)N[C@H](C)c2ccccc2)CC1`, the cytotoxicity call was “inactive”.
On to `C[C@H]1CCCCO[C@@H](CN(C)C(=O)Nc2ccc3c(c2)OCO3)[C@@H](C)CN([C@@H](C)CO)C(=O)c2cc(NC(=O)Nc3ccc(C(F)(F)F)cc3)ccc2O1`, for which the cytotoxicity call was “inactive”.
With `COc1cccc(NC(=O)N(C)C[C@@H]2Oc3cc(C#Cc4ccncc4)ccc3S(=O)(=O)N([C@@H](C)CO)C[C@@H]2C)c1`, the cytotoxicity call was “active”.
The result for `C[C@H]1CCCCO[C@@H](CN(C)Cc2ccccc2)[C@@H](C)CN([C@@H](C)CO)C(=O)c2cc(NC(=O)Cc3ccccc3)ccc2O1` reads “inactive”.
As for `C[C@@H]1CCCCO[C@H](CN(C)Cc2ccc(Cl)c(Cl)c2)[C@H](C)CN([C@@H](C)CO)C(=O)c2cc(NC(=O)Cc3ccccc3)ccc2O1`, the cytotoxicity call is “inactive”.
The result for `COc1ccc2c(c1OC)C(=O)OC2C1c2c(cc3c(c2OC)OCO3)CCN1C.Cl` (stereo not given) reads “active”.
In the case of `C[C@@H]1CCCCO[C@@H](CN(C)Cc2ccc(Cl)c(Cl)c2)[C@@H](C)CN([C@H](C)CO)C(=O)c2cc(NC(=O)NC3CCCCC3)ccc2O1` it was “inactive”; in that of `C[C@@H]1CN([C@H](C)CO)C(=O)Cc2cc(NC(=O)Cc3ccccc3)ccc2O[C@H]1CN(C)C(=O)Nc1ccc(C(F)(F)F)cc1`, “inactive”.
`OC(c1ccc(-c2ccc(CN3CCN(Cc4ccncc4)CC3)cc2)c(F)c1)(C(F)(F)F)C(F)(F)F`: the cytotoxicity call was “inactive”.
In the case of `COc1ccc(NC(=O)Nc2ccc3c(c2)C(=O)N([C@@H](C)CO)C[C@@H](C)[C@H](CN(C)C(=O)Cc2ccccc2)OCCCC[C@@H](C)O3)cc1` it was “inactive”; in that of `C[C@H]1CN([C@@H](C)CO)C(=O)Cc2cc(NC(=O)NC3CCCCC3)ccc2O[C@@H]1CN(C)C(=O)Nc1cccc2ccccc12`, “inactive”.
With `Cc1ccc(S(=O)(=O)N(C)C[C@@H]2Oc3ccc(NC(=O)Nc4ccc(C(F)(F)F)cc4)cc3C(=O)N([C@H](C)CO)C[C@H]2C)cc1`, the cytotoxicity call was “inactive”.
As for `C[C@H](CO)N1C[C@H](C)[C@@H](CN(C)S(=O)(=O)c2ccccc2)Oc2cc(C#Cc3ccncc3)ccc2S1(=O)=O`, the cytotoxicity call is “active”.
In the case of `C[C@@H]1CN([C@H](C)CO)C(=O)c2cc(C3=CCCC3)cnc2O[C@H]1CN(C)C(=O)Nc1ccc(C(F)(F)F)cc1` it was “inactive”; in that of `C[C@@H]1CCCCO[C@@H](CN(C)Cc2ccc(Cl)c(Cl)c2)[C@H](C)CN([C@@H](C)CO)C(=O)c2cc(NC(=O)NC3CCCCC3)ccc2O1`, “inactive”; in that of `C[C@@H](NCCC(c1ccccc1)c1ccccc1)c1ccccc1`, “active”.
In the case of `CC(C)N1C(=O)C[C@@](C(=O)NCCN2CCOCC2)(c2ccc([N+](=O)[O-])cc2)[C@H]1c1ccc(CO)cc1` it was “inactive”; in that of `Cc1noc(C)c1S(=O)(=O)Nc1ccc2c(c1)CC(=O)N([C@H](C)CO)C[C@H](C)[C@H](CN(C)Cc1ccc(Oc3ccccc3)cc1)O2`, “inactive”; in that of `C[C@@H]1CCCCO[C@H](CN(C)C(=O)Nc2ccc(C(F)(F)F)cc2)[C@H](C)CN([C@@H](C)CO)C(=O)c2cc(NC(=O)Nc3cccc4ccccc34)ccc2O1`, “inactive”.
Turning to `COc1ccc(CN(C)C[C@H]2Oc3ccc(NC(=O)Nc4ccc(C(F)(F)F)cc4)cc3C(=O)N([C@H](C)CO)C[C@@H]2C)cc1`, the cytotoxicity call is “inactive”.
In the case of `C[C@@H]1CCCCO[C@H](CN(C)C(=O)Nc2cccc3ccccc23)[C@H](C)CN([C@H](C)CO)C(=O)c2cc(NS(=O)(=O)c3ccc(F)cc3)ccc2O1` it was “active”; in that of `CC(C)NC(=O)N(C)C[C@H]1Oc2ccc(NC(=O)c3ccncc3)cc2CC(=O)N([C@H](C)CO)C[C@@H]1C`, “inactive”.
`C[C@@H]1CN([C@@H](C)CO)C(=O)c2cccc(NC(=O)Nc3ccc(F)cc3)c2O[C@H]1CN(C)Cc1ccc(C(=O)Nc2ccccc2N)cc1`: the cytotoxicity call was “inactive”.
In the case of `C[C@H](CO)N1C[C@H](C)[C@@H](CN(C)Cc2ccccn2)Oc2ncc(C#Cc3cccc(F)c3)cc2C1=O`, the cytotoxicity call was “inactive”.
In the case of `C[C@H]1CN([C@@H](C)CO)C(=O)c2cc(C#CCc3ccccc3)cnc2O[C@@H]1CN(C)C(=O)C1CCOCC1` it was “inactive”.
The result for `Cc1ccc(S(=O)(=O)Nc2ccc3c(c2)C(=O)N([C@@H](C)CO)C[C@H](C)[C@@H](CN(C)C(=O)Nc2ccc(C(F)(F)F)cc2)OCCCC[C@@H](C)O3)cc1` reads “active”.
In the case of `Cc1ccc(NC(=O)c2ccc(CN3CC[C@H](N(C)C)C3)c(C(F)(F)F)c2)cc1Nc1nccc(-c2cncnc2)n1` it was “active”.
